Among the data in PubChem BioAssay AID743291 (Broad Institute, 2014) are outcome values, retold here.

The target of this experiment is Caspase-3 (Homo sapiens) (UniProt P42574). As to the kind of experiment: human caspase-3 protease activity blockade – biochemical, fluorescence, cherry-picked samples, selectivity assay for caspase-6 allosteric inhibitor project, dose response (AID 743291).

Measured potencies and affinities stand elsewhere. The source made the active and inactive calls.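 Rule for the calls: active = signal drop with fitted half-maximal dose at most twice the top valid dose, active in every repeat; inconclusive = repeats disagree, or flat partial inhibition, or poor fit; inactive = inactive in every repeat, including opposite effects.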

Caspase-3 (Homo sapiens), sequence (P42574 whole entry, looked up): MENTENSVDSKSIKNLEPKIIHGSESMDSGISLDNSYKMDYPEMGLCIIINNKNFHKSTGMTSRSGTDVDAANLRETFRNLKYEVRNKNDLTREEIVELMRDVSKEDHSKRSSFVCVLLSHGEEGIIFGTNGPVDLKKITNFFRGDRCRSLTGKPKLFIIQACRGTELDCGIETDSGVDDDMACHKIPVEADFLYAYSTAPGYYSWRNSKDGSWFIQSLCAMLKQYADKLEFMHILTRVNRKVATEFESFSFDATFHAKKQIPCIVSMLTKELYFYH

Take `CN1CCc2cc3c(c4c2C1Cc1ccccc1-4)OCO3` (stereo unspecified): the outcome was inactive.
